Assay [1] deals with Plasmodium falciparum Sir2 (PF13_0152, Sir2A). In words: Plasmodium falciparum Sir2A binding compounds – biochemical, small-molecule microarray, 635 nm fluorescence, primary screen (AID 1098).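 Also: score merges spot fluorescence intensity with its signal-to-noise ratio.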 The conditions noted are these: fluorescence 635 nm, higher = more signal.
Assay [2] is described as follows: probe aDKK1 binding to arrayed compounds – biochemical, biotinylated probe, 635/667 nm fluorescence, primary screen (AID 1099).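 Also: score merges 667nm spot fluorescence with signal to noise across triplicate slides.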 To be noted: small-molecule microarray, higher = more signal.
Assay [3] is described as follows: probe aCHRDL2 binding to arrayed compounds – biochemical, biotinylated probe, 635/667 nm fluorescence, primary screen (AID 1100). To be noted: small-molecule microarray, higher = more signal.
The nature of assay [4]: change in splice reporter luminescence, either direction, cell-based, HEK293, spliceosome inhibition project, primary screen (AID 1101).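 Also: HEK293 cells carrying a splicing-competent luciferase reporter gene; test concentration not given here.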 The conditions noted are these: HEK293 splicing luciferase reporter, 24 h, higher = more signal, called active from +8 up or from −8 down. (In general: In a reporter assay the amount or activity of a reporter protein is the signal.)
Assay [5] concerns the target Fibroblast growth factor 10 (Homo sapiens) (UniProt O15520). In words: compounds binding fibroblast growth factor 10 – biochemical, small-molecule microarray, 635 nm fluorescence, primary screen (AID 1102). To be noted: FGF10 binding, fluorescence 635 nm, higher = more signal.
For assay [6], the system named is glycogen synthase kinase-3 (GSK3A per assay name; protocol says GSK3B). Put plainly: compounds binding glycogen synthase kinase-3 – biochemical, small-molecule microarray, 635 nm fluorescence, GSK3A, primary screen (AID 1103). Also: the record names both GSK3A and GSK3B. The conditions noted are these: fluorescence 635 nm, higher = more signal.
Assay [7] deals with Epidermal growth factor receptor (Homo sapiens) (UniProt P00533). Put plainly: compounds binding epidermal growth factor receptor – biochemical, small-molecule microarray, 635 nm fluorescence, primary screen (AID 1104).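 Also: score merges 667 nm emission intensity with spot signal to noise over triplicate slides.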 To be noted: EGFR binding, higher = more signal.
Chain of Epidermal growth factor receptor (Homo sapiens) (P00533 whole entry, looked up): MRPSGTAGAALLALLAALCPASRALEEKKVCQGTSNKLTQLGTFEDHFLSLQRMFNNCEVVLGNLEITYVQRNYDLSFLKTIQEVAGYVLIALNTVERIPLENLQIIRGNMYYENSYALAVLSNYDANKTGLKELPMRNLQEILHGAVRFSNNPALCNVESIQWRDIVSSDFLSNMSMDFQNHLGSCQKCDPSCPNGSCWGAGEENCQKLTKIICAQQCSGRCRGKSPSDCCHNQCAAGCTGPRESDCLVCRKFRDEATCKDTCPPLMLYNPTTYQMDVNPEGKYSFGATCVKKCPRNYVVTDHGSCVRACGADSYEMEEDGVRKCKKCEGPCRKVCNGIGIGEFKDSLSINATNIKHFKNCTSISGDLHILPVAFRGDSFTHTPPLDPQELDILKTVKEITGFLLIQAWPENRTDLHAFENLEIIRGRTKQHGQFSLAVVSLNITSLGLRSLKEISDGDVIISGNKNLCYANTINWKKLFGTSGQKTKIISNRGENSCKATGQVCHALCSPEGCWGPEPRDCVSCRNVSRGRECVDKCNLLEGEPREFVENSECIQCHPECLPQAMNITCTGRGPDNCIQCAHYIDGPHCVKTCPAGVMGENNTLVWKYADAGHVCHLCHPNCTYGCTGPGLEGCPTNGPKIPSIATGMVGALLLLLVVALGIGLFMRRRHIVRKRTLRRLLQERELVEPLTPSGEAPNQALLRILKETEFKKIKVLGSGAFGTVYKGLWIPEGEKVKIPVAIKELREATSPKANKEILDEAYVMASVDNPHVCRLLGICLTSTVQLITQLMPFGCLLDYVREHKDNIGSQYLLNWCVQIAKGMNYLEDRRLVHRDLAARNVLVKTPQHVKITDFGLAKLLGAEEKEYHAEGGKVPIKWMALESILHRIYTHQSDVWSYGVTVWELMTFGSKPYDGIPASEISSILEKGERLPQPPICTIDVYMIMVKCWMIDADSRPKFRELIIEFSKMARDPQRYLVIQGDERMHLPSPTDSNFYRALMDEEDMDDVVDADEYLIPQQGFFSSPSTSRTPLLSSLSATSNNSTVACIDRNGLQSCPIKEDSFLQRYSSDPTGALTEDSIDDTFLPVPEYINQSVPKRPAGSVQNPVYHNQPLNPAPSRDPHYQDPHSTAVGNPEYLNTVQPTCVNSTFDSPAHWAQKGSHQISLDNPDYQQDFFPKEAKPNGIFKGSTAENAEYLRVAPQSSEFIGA
The target of assay [8] is Follistatin-related protein 3 (Homo sapiens) (UniProt O95633). In words: compounds binding follistatin-related protein 3 – biochemical, small-molecule microarray, 635 nm fluorescence, primary screen (AID 1105).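 Also: score merges emission near 667 nm and signal to noise per printed spot across three slides.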 To be noted: FSTL3 binding, higher = more signal.
Chain of Follistatin-related protein 3 (Homo sapiens) (O95633 whole entry, looked up): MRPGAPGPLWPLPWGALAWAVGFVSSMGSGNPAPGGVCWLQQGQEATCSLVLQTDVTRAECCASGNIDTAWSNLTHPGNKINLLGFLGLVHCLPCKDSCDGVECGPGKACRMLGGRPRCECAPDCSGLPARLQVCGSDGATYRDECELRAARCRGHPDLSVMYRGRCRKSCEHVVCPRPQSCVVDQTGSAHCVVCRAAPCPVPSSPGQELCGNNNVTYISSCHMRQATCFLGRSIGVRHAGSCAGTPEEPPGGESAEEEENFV
Assay [9] deals with Dickkopf-related protein 1 (Homo sapiens) (UniProt O94907). In words: small molecules binding DKK1 protein – biochemical, small-molecule microarray, 635 nm fluorescence scan, primary screen (AID 1106).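 Also: score merges emission near 667 nm with signal to noise over three replicate slides.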 To be noted: higher = more signal.
Chain of Dickkopf-related protein 1 (Homo sapiens) (O94907 whole entry, looked up): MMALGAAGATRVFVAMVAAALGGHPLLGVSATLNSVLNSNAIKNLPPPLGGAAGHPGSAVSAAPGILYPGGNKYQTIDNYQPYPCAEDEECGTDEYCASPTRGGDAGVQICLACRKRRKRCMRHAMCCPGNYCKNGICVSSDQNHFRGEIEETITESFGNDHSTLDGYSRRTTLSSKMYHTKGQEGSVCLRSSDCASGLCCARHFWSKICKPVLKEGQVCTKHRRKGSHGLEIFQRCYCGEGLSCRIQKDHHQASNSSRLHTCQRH
In assay [10] the test system is Inhibin beta A chain (activin A). In words: small molecules binding activin A – biochemical, small-molecule microarray, 635 nm fluorescence scan, primary screen (AID 1107).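 Also: mouse activin A protein probed at 4.33 µg/mL on printed slides; score merges bound-protein fluorescence near 667 nm with spot signal-to-noise.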 The conditions noted are these: INHBA, higher = more signal.
Assay [11] deals with Human papillomavirus type 1a protein E7 (residues 44-93). Put plainly: small molecules binding HPV E7 44-93 – biochemical, small-molecule microarray, residues 44-93, 635 nm fluorescence, primary screen (AID 1108).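 Also: E7 fragment applied at 1 µg/mL in TBST for 1 h at 4 C; score combines spot fluorescence with its signal to noise ratio.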 The conditions noted are these: fluorescence 635 nm, higher = more signal.
Assay [12] in a line: hepatitis C replication reporter changes, two-sided – Huh7 cells, luciferase reporter, HCV replication inhibitor project, primary screen (AID 1109).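 Also: huh7 hepatoma cells harbouring a luciferase neomycin HCV replicon reporter; luciferase luminescence as measure of HCV replicon replication; test concentration not given here.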 To be noted: Huh7 HCV replicon luciferase reporter, 48 h; higher = more signal.
In assay [13] the target is Left-right determination factor 2 (Homo sapiens) (UniProt O00292). In words: small molecules binding LEFTY2 protein – biochemical, small-molecule microarray, 635 nm fluorescence scan, primary screen (AID 1110). To be noted: higher = more signal.
Chain of Left-right determination factor 2 (Homo sapiens) (O00292 whole entry, looked up): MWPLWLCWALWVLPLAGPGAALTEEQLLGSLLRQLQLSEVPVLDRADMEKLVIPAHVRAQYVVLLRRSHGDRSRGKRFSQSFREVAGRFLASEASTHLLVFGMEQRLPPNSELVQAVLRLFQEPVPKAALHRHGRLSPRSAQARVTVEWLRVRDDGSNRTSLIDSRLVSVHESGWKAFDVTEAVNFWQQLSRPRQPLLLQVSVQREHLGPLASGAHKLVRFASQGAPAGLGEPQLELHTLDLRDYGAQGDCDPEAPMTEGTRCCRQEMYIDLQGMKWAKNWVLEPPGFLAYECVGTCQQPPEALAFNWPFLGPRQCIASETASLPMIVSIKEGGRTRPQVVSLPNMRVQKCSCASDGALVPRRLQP
Assay [14] addresses Calmodulin-1 (Homo sapiens) (UniProt P0DP23). In words: small molecules binding calmodulin-1 with EGTA – biochemical, small-molecule microarray, Cy5-labelled CALM1, profiling panel (AID 1111).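 Also: labelled calmodulin applied in Tris saline Tween buffer holding calcium plus EGTA and DTT.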 The conditions noted are these: Cy5-CALM1 binding fluorescence, higher = more signal.
Assay [15] shares this target. In words: small molecules binding Ca-loaded calmodulin-1 – biochemical, small-molecule microarray, Cy5-labelled CALM1, plus calcium, artefact control for SMM control-protein annotation, profiling panel (AID 1112).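 Also: score merges spot fluorescence with signal to noise from triplicate slides.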 The conditions noted are these: Cy5-CALM1 binding fluorescence, higher = more signal.
Assay [16] can be described thus: probe aWnt5a binding to arrayed compounds – biochemical, biotinylated probe, 635/667 nm fluorescence, primary screen (AID 1113).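 Also: score merges 667 nm fluorescence intensity with signal-to-noise per printed feature.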 To be noted: small-molecule microarray, higher = more signal.
Assay [17] is described as follows: probe aShh binding to arrayed compounds – biochemical, biotinylated probe, 635/667 nm fluorescence, primary screen (AID 1114).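 Also: probe is biotin-labelled aShh protein from a stem cell growth factor screen; measures binding of labelled protein to compounds printed on the slide; score merges feature fluorescence at 667 nm with signal-to-noise.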 The conditions noted are these: small-molecule microarray, higher = more signal.
Assay [18] in a line: probe aNog binding to arrayed compounds – biochemical, biotinylated probe, 635/667 nm fluorescence, primary screen (AID 1115).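 Also: probe is biotinylated aNog protein used at 0.15 µg/mL for 1 h at 4 C; z-score combines 667 nm fluorescence of each spot with its signal to noise.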 To be noted: small-molecule microarray, higher = more signal.
The target in assay [19] is Torsin-1A-interacting protein 1 (Homo sapiens) (UniProt Q5JTV8). In words: compound microarray binding of lysate hLAP1 – cell lysate, small-molecule microarray, COS7 lysate, 635/667 nm fluorescence, primary screen (AID 1116). To be noted: 635 nm fluorescence, higher = more signal.
Chain of Torsin-1A-interacting protein 1 (Homo sapiens) (Q5JTV8 whole entry, looked up): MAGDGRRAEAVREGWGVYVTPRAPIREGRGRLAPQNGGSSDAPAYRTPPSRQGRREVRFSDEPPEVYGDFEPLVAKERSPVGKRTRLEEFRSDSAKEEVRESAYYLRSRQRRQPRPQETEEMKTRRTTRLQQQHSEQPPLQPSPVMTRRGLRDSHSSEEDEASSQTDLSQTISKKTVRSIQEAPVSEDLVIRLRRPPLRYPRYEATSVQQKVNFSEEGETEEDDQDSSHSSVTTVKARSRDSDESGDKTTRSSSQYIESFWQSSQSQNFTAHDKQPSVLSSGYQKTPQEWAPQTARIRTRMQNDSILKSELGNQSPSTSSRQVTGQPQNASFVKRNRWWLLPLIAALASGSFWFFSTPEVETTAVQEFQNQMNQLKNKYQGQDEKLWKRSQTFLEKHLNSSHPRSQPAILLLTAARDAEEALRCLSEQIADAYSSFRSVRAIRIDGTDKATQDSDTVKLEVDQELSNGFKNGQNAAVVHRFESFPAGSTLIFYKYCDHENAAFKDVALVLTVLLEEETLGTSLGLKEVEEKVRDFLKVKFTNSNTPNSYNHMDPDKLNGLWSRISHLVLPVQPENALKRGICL
Assay [20] concerns the target Alpha-bungarotoxin (Bungarus multicinctus) (UniProt P60615). In words: compounds binding labelled alpha-BTX control protein – biochemical, small-molecule microarray, Alexa647 label, 635/667 nm fluorescence, artefact control for SMM control protein annotation, profiling panel (AID 1117). The conditions noted are these: alpha-BTX-A647 binding fluorescence, higher = more signal.

Calls of active or inactive are those of the source.

Chain of Fibroblast growth factor 10 (Homo sapiens) (O15520 whole entry, looked up): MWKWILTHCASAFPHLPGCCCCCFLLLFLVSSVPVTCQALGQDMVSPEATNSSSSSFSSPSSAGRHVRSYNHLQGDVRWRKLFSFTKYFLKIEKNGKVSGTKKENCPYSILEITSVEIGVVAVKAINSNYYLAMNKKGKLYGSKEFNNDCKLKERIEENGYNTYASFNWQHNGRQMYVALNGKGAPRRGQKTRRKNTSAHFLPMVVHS
Chain of Alpha-bungarotoxin (Bungarus multicinctus) (P60615 whole entry, looked up): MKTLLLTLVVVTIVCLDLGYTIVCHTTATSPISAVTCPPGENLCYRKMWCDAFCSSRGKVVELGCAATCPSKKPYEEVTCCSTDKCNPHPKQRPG

For `O=C1O[C@H](c2ccccc2)[C@H](c2ccccc2)N2[C@H]1[C@@H](C(=O)O)[C@]1(C(=O)Nc3ccc(C#CC4(O)CCCCCC4)cc31)[C@H]2c1ccc(OCCO)cc1`, the composite z-score in [1] is 0.303; in assay [2], 0.2; in assay [3], 0.388; in assay [5] it was 0.299; in assay [6] it was 0.132; in assay [7] it was -0.329. For the same molecule, the composite z-score in assay [8] was 0.418; in [9], -0.623; in [10], -0.374; in [11] it was 1.5; in assay [13], -0.418; in assay [14], 1.89. Moreover, the composite z-score in assay [15] is 0.475; in [16] it was 0.0692; in [17] it was 0.0048; in assay [18], 0.0028; in [19], 0.535; in assay [20] it was 2.21. The results for the z-score in assay [4] and in [12] were -0.117 (inactive) and -1.77, respectively.
Regarding `[N-]=[N+]=Nc1ccccc1[C@@H]1OC(c2ccc(OCCCO)cc2)=N[C@]1(CCS(=O)(=O)c1ccccc1)C(=O)N1CCOCC1`, the composite z-score in [1] was 1.43; in assay [2] it was 1.04; in assay [3] it was 0.994; in [5], 1.37; in assay [6] it was 1.09; in assay [7] it was 0.569. Moreover, the composite z-score in assay [8] was 1.36; in assay [9], 0.14; in assay [10], 1.58; in assay [11], 1.03; in [13] it was 0.647; in [14], 1.74. Besides, the composite z-score in [15] is 0.764; in assay [16], 0.16; in [17], 0.326; in assay [18] it was 0.939; in assay [19] it was 1.42; in [20], 2.84. Further, the z-score in assay [4] was -0.4 (inactive); in [12] it was 2.34.
Consider `C=CCOC(=O)[C@@H]1[C@H]2C(=O)O[C@H](c3ccccc3)[C@H](c3ccccc3)N2[C@H](c2ccc(OCCOC(=O)[C@@H]3C[C@@H]4C(=O)NCC(=O)N4[C@@H]3c3cccc(OCCO)c3)cc2)[C@@]12C(=O)Nc1ccc(I)cc12`, for which the composite z-score in assay [1] is 1.05; in assay [2], 0.0651; in assay [3] it was -0.162; in assay [5], 1.29; in assay [6], 1.16; in assay [7], 1.12. Moreover, the composite z-score in assay [8] stood at 1.1; in assay [9], 0.866; in [10], 0.884; in [11], 1.43; in assay [13], 0.949; in assay [14] it was 0.689. In addition, the composite z-score in [15] is -0.0508; in [16], -0.0735; in assay [17], -0.043; in [18], 1.07; in [19], -1.86; in assay [20], 1.75. Also, the z-score was -0.798 (inactive) in assay [4] and -1.54 in [12].
As for `C[C@]1(C(=O)NCc2ccccc2)c2ccccc2C(=O)N(Cc2ccc(OC(F)(F)F)cc2)[C@H]1c1ccc(CO)cc1`, the composite z-score in assay [1] was 0.0162; in assay [2], -0.098; in assay [3], 0.663; in assay [5] it was 0.0259; in assay [6], 0.0034; in assay [7] it was -0.535. In addition, the composite z-score was 0.115 in assay [8]; -0.393 in assay [9]; 0.0615 in assay [10]; 1.39 in assay [11]; -0.579 in assay [13]; -0.119 in assay [14]. The composite z-score is 0.122 in [15]; -0.0882 in assay [16]; -0.304 in [17]; -0.381 in assay [18]; 0.696 in assay [19]; -0.141 in assay [20]. The z-score in assay [4] was -0.557 (inactive); in assay [12], 0.0711.
In the case of `O=C1O[C@H](c2ccccc2)[C@H](c2ccccc2)N2[C@H]1[C@@H](C(=O)O)[C@]1(C(=O)Nc3ccc(C#CC4=CCCCC4)cc31)[C@H]2c1ccc(OCCO)cc1`, the composite z-score in assay [1] was 1.43; in [2], -0.211; in [3], -0.701; in assay [5] it was 1.25; in [6], 1.28; in assay [7], 0.58. In addition, the composite z-score in assay [8] is 1.42; in assay [9], 0.765; in assay [10] it was 0.302; in assay [11], 1.22; in assay [13], 0.659; in [14], 0.447. The composite z-score is 0.166 in assay [15]; 0.055 in [16]; -0.304 in assay [17]; 1.17 in [18]; 1.09 in assay [19]; 2.81 in assay [20]. Moreover, the z-score in assay [4] was -0.248 (inactive); in assay [12] it was -1.69.

The values above are taken from PubChem BioAssay.
